Compounds with a hit are over-represented: about 1.1% of the library has one in this group of screens.
AmpC detergent: inhibitors of E. coli AmpC beta-lactamase with detergent | Potency, µM (doses to about 114 µM), without a hit: at the top dose activity change, negative = inhibition, hits mostly inhibitors | 370,000 compounds, 0.041% hits | AmpC hydrolysis of nitrocefin, absorbance 480 nm, 0.01% Triton | P00811;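 further: 0% = no-compound wells and -100% = no-enzyme wells; nearly all actives have a fitted effect of over 25% in size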
Target sequence (P00811 whole entry, looked up): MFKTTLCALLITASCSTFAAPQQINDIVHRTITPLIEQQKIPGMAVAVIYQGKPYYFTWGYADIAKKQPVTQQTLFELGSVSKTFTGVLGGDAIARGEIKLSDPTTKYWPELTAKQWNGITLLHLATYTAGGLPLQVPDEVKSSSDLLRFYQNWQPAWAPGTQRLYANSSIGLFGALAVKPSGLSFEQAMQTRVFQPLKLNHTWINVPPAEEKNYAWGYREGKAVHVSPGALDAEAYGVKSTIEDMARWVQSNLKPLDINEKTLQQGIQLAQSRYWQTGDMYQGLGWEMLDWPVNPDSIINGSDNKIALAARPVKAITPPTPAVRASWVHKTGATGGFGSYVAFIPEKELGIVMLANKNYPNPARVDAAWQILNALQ
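20 mM phosphate pH 7.0 + 0.01% (detergent screen) or 0.0001% Triton X-100; 5.3 nM AmpC reagent; cpd preinc 15 min RT; nitrocefin (800 uM stock) to start; A480 q20 s × 4 min; Activity was normalised to no-enzyme and no-compound control wells.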
VACV mCherry inh: inhibitors of vaccinia virus infection (mCherry reporter signal); Potency, µM (titrated, usually from 36.5 µM), for inactives: at the top dose activity change, negative = inhibition, most hits filed as inhibitors; 310,000 compounds, 0.63% hits; AID 720579; Vaccinia virus mCherry reporter infection, fluorescence; calls by dose curve; tested in A549 cells; further: nearly all actives have a fitted effect of over 35% in size
Vaccinia Venus: vaccinia inhibition (Venus reporter). Vaccinia virus Venus reporter expression, fluorescence. Potency, µM (top dose mostly 36.5 µM), without a hit: at the top dose activity change, negative = inhibition, actives largely listed as inhibitors. 330,000 compounds, 0.46% hits. AID 720580; calls by dose curve; tested in A549 cells; further: nearly all actives have a fitted effect of over 30% in size
AmpC no deterg: inhibitors of E. coli AmpC beta-lactamase without detergent. P00811. AmpC nitrocefin hydrolysis, absorbance 480 nm, 0.0001% Triton. Potency, µM (series often up to 57.1 µM), without a hit: at the highest dose activity change, negative = inhibition, hits mostly inhibitors. 330,000 compounds, 0.52% hits. AID 485341;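 further: plate controls were no compound for no effect and no enzyme for full effect; nearly all actives have a fitted effect of over 20% in size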
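AmpC (5.3 nM in the dispensed reagent) in 20 mM phosphate pH 7.0 with 0.01% (detergent screen) or 0.0001% Triton X-100 was preincubated with compounds for 15 min at room temperature. Nitrocefin was then added from an 800 uM solution, and hydrolysis was followed at 480 nm.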
The depositor's hits bear a star; ? = inconclusive; . = no result given; [ ] = remark or other dose. Unless noted, the call rests on the fitted dose curve; in most records, active means well fitted curve in the direction sought with a large enough effect; inconclusive means small, poorly fitted or top-dose-only effect, or another doubt; inactive means no such curve, though single readings can be large; an effect the other way counts as inactive or inconclusive. Unless noted, on the % scale 0 is the no-effect control and ±100 the full control effect; potency means the concentration at half of the fitted maximal effect.

SMILES	AmpC detergent	VACV mCherry inh	Vaccinia Venus	AmpC no deterg
CC(C)Cn1c(C(C)NC(=O)Cc2ccccc2)nc2ccccc21 (stereo unspecified)	?	-10%	-14%	1.6µM*
CSCCC(NC(=O)c1cccc([N+](=O)[O-])c1)c1nc2ccccc2[nH]1 (stereo unspecified)	-3%	-27%	8%	20µM*
Cc1ccc(S(=O)(=O)c2nc(S(C)(=O)=O)sc2N(C)C)cc1	7%	-16%[1.46 µM]	11µM*	-8%
CCN(CC)S(=O)(=O)c1ccc2oc(SCC(=O)Nc3cc(C)on3)nc2c1	-5%	10µM*	?	-11%
Nc1ccc(N(c2ccccc2)c2ccc(N)cc2)cc1	1%	?	28µM*	-15%
CC1Oc2ccccc2N(CC(=O)NCCCN2CCOCC2)C1=O (stereo unspecified)	5%	-13%	9%	-1%
Cc1cc(C)c(S(=O)(=O)Nc2cc(SCC(=O)O)c(O)c3ccccc23)cc1C	-12%	-1%	-1%	-46%
O=[N+]([O-])c1c(Nc2ccccc2O)ccc2nonc12	?	-20%	-2%	-30%
CCCCn1c(/C=C/c2ccco2)nc2ccccc21	3%	-7%	0%	-23%
Cc1cc(C=O)cc(C)c1[N+](=O)[O-]	.	-14%	-5%	.
Cc1ccc(/C=C2/C(=O)NC(=O)N(CCc3ccc(F)cc3)C2=O)o1	-2%	.	4%	-36%
O=C(C[N+]12CCCc3cccc(c31)CCC2)c1ccc(Cl)c2ccccc12	.	-12%	-4%	.
O=C(N/N=C/c1ccccc1C(=O)O)c1cccc(S(=O)(=O)Nc2cc(Cl)ccc2Cl)c1	-7%	-22%	1%	13µM*
Cc1ccc(CN2CCOc3ccc(C(C)(O)COc4ccccc4)cc3C2)o1 (stereo unspecified)	.	-9%	7%	.
CN(C)C(=O)CCC(=O)NCC1Cc2cccc(-c3ccccc3C(F)(F)F)c2O1 (stereo unspecified)	.	-13%	-6%	.
CC(=O)OC[C@]12CCC(C)=C[C@H]1O[C@@H]1[C@H](O)[C@@H](OC(C)=O)[C@@]2(C)[C@]12CO2	3%	?	3.2µM*	-10%
O=C1Cc2c(-c3ccccc3)cc(-c3cccc(Cl)c3)nc2-c2ccccc2N1	.	-6%	-11%	.
COc1ccc2sc(-c3ccccc3OC)c(-c3ccc(SC)cc3)c2c1	.	0%	5%	.
Cc1ccc(-c2cc(C(=O)Nc3ccncc3)c3ccccc3n2)cc1	-13%	-10%	1%	-17%
COC(=O)C1=C(C)N(Cc2ccccc2)C(=NCCc2c[nH]c3ccccc23)N[C@H]1c1cccc(F)c1	.	?	13µM*	-2%
O=C(CCc1nnc2n(Cc3ccccc3Cl)c(=O)c3ccccc3n12)Nc1ccc(F)cc1	20%	10µM*	10µM*	.
CCc1cc(=O)oc2cc(C)c(CN3CCCC(C)C3)c(O)c12 (stereo unspecified)	-10%	.	.	-58%
CC1CC[C@@]2(OC1)OC1C(O)C3C4CC[C@H]5CC(O[C@@H]6O[C@@H](CO)[C@H](OC7OC(CO)C(O)C(OC8OCC(O)C(O)[C@H]8O)[C@@H]7O[C@@H]7OC(CO)[C@H](O)[C@@H](O[C@@H]8OC(CO)C(O)C(O)C8O)C7O)C(O)C6O)C(O)C[C@]5(C)C4CC[C@]3(C)C1C2C (stereo partly specified)	.	7.9µM*	8.9µM*	.
CC1CCc2nn(CC(=O)Nc3ccc(F)cc3F)cc2C1 (stereo unspecified)	?	-4%	-6%	40µM*
Cc1ccc(S(=O)(=O)c2nc(S(C)(=O)=O)sc2N(C)Cc2ccccc2)cc1	11%	-17%	-11%	.
SMILES	AmpC detergent	VACV mCherry inh	Vaccinia Venus	AmpC no deterg
CN1CCN(Cc2cc(COCc3ccccc3)c3cccnc3c2O)CC1	?	28µM*	?	36%
Cc1cc(C)c2nc(NNC(=O)c3ccc(S(=O)(=O)N4CCCC(C)C4)cc3)sc2c1 (stereo unspecified)	?	4µM*	?	?
O=C(NC(=S)NNC(=O)[C@H]1C[C@@H]1c1ccccc1)c1ccc(F)cc1	-9%	.	.	-37%
COc1ccc(O)c(CN2CCC3(CCC(CNC(=O)C4CCCO4)O3)CC2)c1 (stereo unspecified)	.	-3%	14%	.
COc1ccc(/C=C/C(=O)NCC2Cc3cc(Cl)cc(-c4ncccn4)c3O2)cc1 (stereo unspecified)	.	-8%	-7%	.
Cc1ccc(CC(=O)Nc2ncc([N+](=O)[O-])s2)cc1	3%	-26%	?	-29%
COc1ccc(-c2csc(NC(C)c3nc4cc(Cl)c(N5CCCCC5)cc4n3CCOCCO)n2)cc1 (stereo unspecified)	.	-15%	?	.
